PubChem BioAssay (Tox21)
Several values for one entry are separate records, joined by “and”; a condition that tells them apart may be missing. Identical values can stand only once. Inconclusive results are not listed. Activity calls are given as the source filed them. Calls follow the shape of the dose curve; as a rule, active = well fitted curve in the direction sought with a large enough effect in the repeat runs; inconclusive = weak or mixed curves; inactive = no such curve, though single readings can be large; an effect the other way counts as inactive or inconclusive.

Columns and labels:
[1] = qHTS RealTime-Glo MT Cell Viability Assay in HEK293 cells - 40 hour (AID 1224874); settings: RealTime-Glo luminescence; max response: active compounds read low; also: nearly all actives have a fitted effect of over 50% in size
In short: (§1)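 Luminescence readout at each listed time point; HEK293, 600 cells/well, RealTime-Glo MT reagent added with cells; compounds pinned (23 nL in DMSO) after 5 h at 37 C; continuous culture at 37 C.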

[2] = A CellTox Green Cytotoxicity Assay to monitor cytotoxicity in HEK293 cells - 24 hour (AID 1224875); also: series mostly up to about 77 µM; nearly all actives have a fitted effect of over 45% in size
In short: (§2)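 Read-out: fluorescence of a cell-impermeant cyanine dye staining DNA of dead cells, proportional to cytotoxicity. HEK293, 600 cells/well with reagent, compound (23 nL DMSO) added after 5 h; reads at 0, 8, 16, 24, 32, 40 h.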

[3] = A CellTox Green Cytotoxicity Assay to monitor cytotoxicity in HepG2 cells - 16 hour (AID 1224876); also: nearly all actives have a fitted effect of over 45% in size
In short: (§3)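 HepG2, 600 cells/well premixed w/ CellTox Green; 5 h settle, 37 C/5% CO2; pintool cpd add (DMSO); 37 C, 40 h; fluorescence read at 0, 8, 16, 24, 32, 40 h.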

[4] = qHTS RealTime-Glo MT Cell Viability Assay in HepG2 cells - 32 hour (AID 1224877); also: nearly all actives have a fitted effect of over 55% in size
In short: (§4)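 Real-time, nonlytic viability: 600 HepG2 cells/well mixed with NanoLuc enzyme plus prosubstrate; 5 h settle, compound (DMSO) added by pintool; luminescence monitored over 40 h at 37 C.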

[5] = A CellTox Green Cytotoxicity Assay to monitor cytotoxicity in HepG2 cells - 24 hour (AID 1224878); also: nearly all actives have a fitted effect of over 45% in size
In short: as §3

[6] = qHTS RealTime-Glo MT Cell Viability Assay in HEK293 cells - 0 hour (AID 1224880); also: top concentration of the series differs between compounds; nearly all actives have a fitted effect of over 45% in size
In short: as §1

[7] = A CellTox Green Cytotoxicity Assay to monitor cytotoxicity in HEK293 cells - 32 hour (AID 1224881); also: nearly all actives have a fitted effect of over 40% in size
In short: as §2

[8] = A CellTox Green Cytotoxicity Assay to monitor cytotoxicity in HepG2 cells - 0 hour (AID 1224882); also: nearly all actives have a fitted effect of over 35% in size
In short: as §3

[9] = A CellTox Green Cytotoxicity Assay to monitor cytotoxicity in HepG2 cells - 32 hour (AID 1224883); also: nearly all actives have a fitted effect of over 50% in size
In short: as §3

[10] = A CellTox Green Cytotoxicity Assay to monitor cytotoxicity in HEK293 cells - 8 hour (AID 1224884); also: nearly all actives have a fitted effect of over 35% in size
In short: as §2

[11] = qHTS RealTime-Glo MT Cell Viability Assay in HepG2 cells - 16 hour (AID 1224885); also: nearly all actives have a fitted effect of over 50% in size
In short: as §4

[12] = qHTS RealTime-Glo MT Cell Viability Assay in HEK293 cells - 24 hour (AID 1224886); also: top concentration of the series differs between compounds; nearly all actives have a fitted effect of over 50% in size
In short: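 Cells + reagent dispensed (600 cells/well, HEK293) → 5 h at 37 C/5% CO2 → 23 nL compound in DMSO pinned → 40 h at 37 C → luminescence read at 0, 8, 16, 24, 32, 40 h.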

[13] = qHTS RealTime-Glo MT Cell Viability Assay in HEK293 cells - 8 hour (AID 1224887)
In short: as §1

[14] = A CellTox Green Cytotoxicity Assay to monitor cytotoxicity in HEK293 cells - 16 hour (AID 1224888); also: nearly all actives have a fitted effect of over 35% in size
In short: as §2

[15] = qHTS RealTime-Glo MT Cell Viability Assay in HepG2 cells - 0 hour (AID 1224889); also: nearly all actives have a fitted effect of over 50% in size
In short: as §4

[16] = A CellTox Green Cytotoxicity Assay to monitor cytotoxicity in HepG2 cells - 8 hour (AID 1224890); also: nearly all actives have a fitted effect of over 45% in size
In short: as §3

[17] = qHTS assay to identify small molecule antagonists of the estrogen receptor alpha (ER-alpha) signaling pathway using the BG1 cell line in the presence of 0.1 nM 17-beta-estradiol - cell viability counter screen (AID 1259241); also: nearly all actives have a fitted effect of over 40% in size
In short: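 VM7Luc4E2, 4,000 cells/well, phenol red-free medium + 10% charcoal-stripped FBS; 24 hr plating; cpd + 0.1 nM E2 final, 22 hr 37C/5% CO2; CellTiter-Fluor 30 min, fluorescence.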

[18] = qHTS assay to identify small molecule antagonists of the androgen receptor (AR) signaling pathway using the MDA cell line in the presence of 0.5 nM R1881 - cell viability counter screen (AID 1259242); also: nearly all actives have a fitted effect of over 45% in size
In short: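 Live-cell protease fluorescence, CellTiter-Fluor, 30 min at 37C. Cells: MDA-kb2, 3,000/well, preincubated 5 hr. Compounds plus 0.5 nM R1881 final, 16 hr, 37C, 0% CO2.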

[19] = A CellTox Green Cytotoxicity Assay to monitor cytotoxicity in HepG2 cells - 40 hour (AID 1224879); also: nearly all actives have a fitted effect of over 40% in size
In short: as §3

[20] = target: Androgen receptor (Homo sapiens) (UniProt P10275); test: qHTS assay to identify small molecule antagonists of the androgen receptor (AR) signaling pathway using the MDA cell line in the presence of 0.5 nM R1881 (AID 1259243); also: nearly all actives have a fitted effect of over 50% in size
In short: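 MDA-kb2, MMTV-luc (AR/GR elements); 3,000 cells/well; cpd + 0.5 nM R1881 final; 16 hr 37C, 0% CO2; ONE-Glo 30 min RT; luminescence.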
% is scaled to controls: 0 for no effect and ±100 for the full control effect.

Chain of Androgen receptor (Homo sapiens) (P10275 whole entry, looked up): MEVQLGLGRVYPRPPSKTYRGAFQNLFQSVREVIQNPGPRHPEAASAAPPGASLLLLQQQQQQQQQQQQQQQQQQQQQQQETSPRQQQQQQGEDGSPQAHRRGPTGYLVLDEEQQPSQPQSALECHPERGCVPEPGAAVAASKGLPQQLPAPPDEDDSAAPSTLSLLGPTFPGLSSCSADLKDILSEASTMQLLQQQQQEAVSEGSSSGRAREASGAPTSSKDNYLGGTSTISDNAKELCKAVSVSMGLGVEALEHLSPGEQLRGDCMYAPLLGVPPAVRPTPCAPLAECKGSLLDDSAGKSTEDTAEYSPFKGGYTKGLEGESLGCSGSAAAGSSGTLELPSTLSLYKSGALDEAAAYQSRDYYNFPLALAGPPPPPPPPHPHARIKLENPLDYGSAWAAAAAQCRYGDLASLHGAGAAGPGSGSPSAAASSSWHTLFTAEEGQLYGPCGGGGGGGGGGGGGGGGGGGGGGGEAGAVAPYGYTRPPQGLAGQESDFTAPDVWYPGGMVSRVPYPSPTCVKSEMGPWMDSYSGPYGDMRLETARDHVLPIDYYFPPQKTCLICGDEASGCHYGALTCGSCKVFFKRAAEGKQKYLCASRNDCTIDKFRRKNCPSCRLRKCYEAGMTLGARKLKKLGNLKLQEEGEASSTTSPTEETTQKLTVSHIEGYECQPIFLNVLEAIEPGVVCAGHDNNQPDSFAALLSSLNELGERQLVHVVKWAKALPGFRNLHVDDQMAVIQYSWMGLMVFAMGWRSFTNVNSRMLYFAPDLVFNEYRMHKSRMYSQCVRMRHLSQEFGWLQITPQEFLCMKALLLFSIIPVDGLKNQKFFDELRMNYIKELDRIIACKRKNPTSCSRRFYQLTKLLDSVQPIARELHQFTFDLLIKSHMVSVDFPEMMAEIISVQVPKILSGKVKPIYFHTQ

O=c1n(Cl)c(=O)n(Cl)c(=O)n1Cl
inactive: max response [1] 1.37% and 3.54% | Potency [2] | Potency [3] | outcome [4] | Potency [5] | outcome [6] | Potency [7] | Potency [8] | Potency [9] | Potency [10] | outcome [11] | Potency [12] | outcome [13] | Potency [14] | outcome [15] | Potency [16] | Potency [17] | outcome [18]

c1ccc2c(c1)oc1ccccc12
inactive: max response [1] -5.88% and -12.6% | Potency [2] | Potency [3] | outcome [4] | Potency [5] | outcome [6] | Potency [7] | Potency [8] | Potency [10] | outcome [11] | Potency [12] | outcome [13] | Potency [14] | outcome [15] | Potency [16] | Potency [17] | outcome [18]

Clc1cccc(Cl)c1Cl
inactive: max response [1] 14.5% | Potency [2] | outcome [4] | Potency [5] | Potency [19] | outcome [6] | Potency [7] | Potency [8] | Potency [9] | Potency [10] | outcome [11] | Potency [12] | outcome [13] | Potency [14] | outcome [15] | Potency [16] | Potency [17] | outcome [18]

Cc1[nH]c(=O)n(C(C)(C)C)c(=O)c1Cl
inactive: max response [1] -2.63% and 1.93% | Potency [2] | Potency [3] | outcome [4] | Potency [5] | outcome [6] | Potency [7] | Potency [8] | Potency [9] | Potency [10] | outcome [11] | Potency [12] | outcome [13] | outcome [15] | Potency [16] | Potency [17] | outcome [18] | Potency [20]

CCCCCCCCCl
inactive: max response [1] 2.47% and 5.32% | Potency [2] | outcome [4] | Potency [5] | Potency [19] | outcome [6] | Potency [7] | Potency [8] | Potency [9] | Potency [10] | outcome [11] | Potency [12] | outcome [13] | Potency [14] | outcome [15] | Potency [16] | Potency [17] | outcome [18]

CNC(=O)Oc1ccccc1OC(C)C
inactive: max response [1] 0.581% and -1.94% | Potency [2] | outcome [4] | Potency [5] | outcome [6] | Potency [7] | Potency [8] | Potency [9] | Potency [10] | outcome [11] | Potency [12] | outcome [13] | Potency [14] | outcome [15] | Potency [16] | Potency [17] | outcome [18]

CCNc1nc(NC(C)C)nc(SC)n1
inactive: max response [1] -1.45% | Potency [2] | outcome [4] | Potency [5] | outcome [6] | Potency [7] | Potency [8] | Potency [9] | Potency [10] | outcome [11] | Potency [12] | outcome [13] | outcome [15] | Potency [16] | Potency [17] | outcome [18] | Potency [20]
